Measured values reported in PubChem BioAssay AID592 (National Center for Advancing Translational Sciences (NCATS), 2007).
The campaign covered roughly 59,000 compounds. Fewer than 10 were called active. How the calls were made is not given here. Not all results are given here.

assay: qHTS Assay for Spectroscopic Profiling in A647 Spectral Region; settings: Compound fluorescence, A647 channel (570/671 nm), Tris buffer; active compounds read high
From the text: NIH Molecular Libraries Screening Centers Network [MLSCN] NIH Chemical Genomics Center [NCGC] […] Occasionally, the artifactual effect may originate from the compounds own spectral or other biophysical properties which generally tend to track its assay concentration. Pre-screening/profiling the library with respect to the compounds spectral properties should help one exclude false positives early on. While the most informative fluorescent profiling data set is obtained by performing a full excitation and emission scan of each well by using a monochromator-based plate reader, such an approach is practical only on a very limited scale as scanning each well requires long time. An alternative approach, applied here, is to perform plate reader scans using selected excitation and emission wavelength pairs to generate a multidimensional relational database that correlates compound concentration and the respective relative fluorescence intensity at a given wavelength set. A standard curve of Alexa 647 (A647) present on each plate as six-point concentration series, was used to compute a normalized fluorescence response, termed dye-equivalent concentration, for each compound at each concentration.
NCGC Assay Protocol Summary: Buffer: 100 mM Tris buffer, pH 8.0 Dye standard plate: The wells in columns 1 through 4 of a Kalypsys polypropylene 1536-well compound plate were filled with standard solutions of fluorophore corresponding to the spectral region of interest. Solutions of A647 were placed in the following wells: AC1, AD1: 3 mM, AC2, AD2: 300 uM, AC3, AD3: 30 uM, AC4, AD4: zero (DMSO), AE1, AF1: 3 uM, AE2, AF2: 900 nM, AE3, AF3: 300 nM, AE4, AF4: zero (DMSO). Assay Steps: Six uL of buffer were dispensed to 1536-well Greiner black plates. Compounds and dye standards (23 nL) were transferred via Kalypsys PinTool. The plates were incubated for 15 min at room temperature, and then read on ViewLux (Perkin-Elmer) High-throughput CCD imager using 570 nm and 671 nm excitation and emission filter set. Keywords: NIH Roadmap, MLSCN, MLI, MLSMR, qHTS, NCGC, A647, A-647, Fluorescent Profiling.

Max dye-equivalent concentration, inactive:
CC(=O)/C(=N\N=C(N)N)c1ccccc1 1 nM
Clc1ccc(Cc2nn3c(-c4ccncc4)nnc3s2)cc1 4 nM
CCc1cc(Br)ccc1NC(=O)C1CCCO1 (stereo not given) 19 nM
CCCS(=O)(=O)Nc1c(C(=O)O)[nH]c2ccccc12 1 nM
CCCCSc1nnc(-c2ccc(C)cc2)o1 5.1 nM
CCOC(=O)c1oc2ccccc2c1NC(=O)c1cccs1 5.6 nM
CCCS(=O)(=O)N1CCCC(C(=O)N2CCN(c3ccccc3)CC2)C1 (stereo not given) 1 nM
COc1ccc(CN2CN(C(C)C)CSC2=S)cc1 1 nM
COc1ccc(-c2cc3n(n2)CCc2nc4ccccc4n2-3)cc1 1 nM
O=C1c2oc3ccc(Br)cc3c(=O)c2C(c2cccc(F)c2)N1CCO (stereo not given) 3.9 nM
Cc1cc(N2CCCCC2)nc2ccc(Cc3ccc4nc(N5CCCCC5)cc(C)c4c3)cc12 3.4 nM
O=C(NC1CC2CCCC(C1)N2C(=O)N1CCCCC1)C1CCCCC1 (stereo not given) 31 nM
CCCCOc1ccccc1/C=c1/sc2nc(-c3oc4ccccc4c3C)nn2c1=O 22 nM
COc1ccccc1N1CCN(C(=O)Cn2nnc(-c3cccs3)n2)CC1 1 nM
COc1ccccc1CNc1ncnc2ccc(-c3ccc4c(c3)OCO4)cc12 31 nM
Cn1c(NC(=O)c2ccco2)c(-c2ccccc2Cl)c(=O)c2ccccc21 1 nM
NC(=S)c1ccc(C(N)=S)o1 5.7 nM
c1ccc(-c2nnc3n2NC(c2ccc4c(c2)OCO4)S3)cc1 (stereo not given) 12 nM
O=C(CCc1ccccc1)Nc1ccc(NC(=O)C2CC2)nc1 45 nM
COC(=O)c1ccc(NCC(=O)c2ccccc2)cc1 1.7 nM
